# Measured values from ChEMBL document CHEMBL4513146, “CO-ADD screening of Karazin Kharkiv National University (Ukraine) compounds”.
# Results with a measured potency or affinity are listed apart.
# Test system: Klebsiella pneumoniae
# Settings: Concentration 32 ug.mL-1;; ASSAY_TEST Inhibition of Bacterial Growth; detection method Absorption (OD600); MEDIA CAMHB; plate type 384well; NBS; CORNING #3640; time 18 hr
row,Compound,Inhibition
1,CCOc1ccc(-n2ccn3c(SCC(=O)c4cccc(OC)c4)nnc3c2=O)cc1,9.6%
2,CCc1ccc(NC(=O)Cn2nc3n(Cc4cccs4)c(=O)c4sccc4n3c2=O)cc1,9.1%
3,COc1cccc(CNC(=O)CSc2nnc3c(=O)n(-c4ccccc4)ccn23)c1OC,8.24%
4,O=C(Cn1nc2c3cc(-c4ccc(F)cc4)nn3ccn2c1=O)Nc1ccc2c(c1)OCCO2,11.81%
5,Cc1ccc(NC(=O)Cn2c(=O)c3nnc(C)n3c3ccccc32)cc1F,7.95%
6,COc1cc(NC(=O)CSc2nnc3c(=O)n(-c4ccccc4)ccn23)cc(OC)c1,17.43%
7,COc1cccc(-n2ccn3c(SCc4cccc(F)c4)nnc3c2=O)c1,9.47%
8,CCC(Sc1nnc2c(=O)n(-c3ccccc3)ccn12)C(=O)Nc1cc(F)ccc1F (stereo not drawn),10.28%
9,O=C(CCc1nnc2c3cc(-c4ccc(Cl)cc4)nn3ccn12)N1CCN(c2ccccn2)CC1,12.64%
10,COC(=O)c1ccc(NC(=O)CSc2nnc3c4cc(-c5ccc(OC)cc5)nn4ccn23)cc1,13.79%
11,CC(C)c1nnc2c(=O)n(CC(=O)Nc3cccc(Br)c3)c3ccccc3n12,13.24%
12,COc1cc(OC)c(NC(=O)Cn2nc3ccc(-c4ccc(C)c(C)c4)nn3c2=O)cc1Cl,7.84%
13,COc1cccc(-n2ccn3c(SCc4c(F)cccc4Cl)nnc3c2=O)c1,6.32%
14,Cc1ccc(-c2ccc3nn(Cc4cccc(F)c4)c(=O)n3n2)cc1C,7.96%
15,CC(=O)c1cccc(NC(=O)CSc2nc3ccccc3n3c(C)nnc23)c1,2.18%
16,Cc1cc(C)cc(NC(=O)Cn2nc3c4cc(-c5ccc(Cl)cc5)nn4ccn3c2=O)c1,7.37%
17,CCc1ccc(NC(=O)Cn2c(=O)c3nnc(C(C)C)n3c3ccccc32)cc1,8.25%
18,COc1ccccc1-n1ccn2c(SCC(=O)Nc3ccc(C)c(F)c3)nnc2c1=O,8.02%
19,Cc1ccc(NC(=O)Cn2nc3c(SCc4ccc(Cl)cc4)nccn3c2=O)cc1F,7.4%
20,O=C(Cn1nc2c(N3CCOCC3)nccn2c1=O)NCc1ccc(F)cc1,12.27%
21,O=C(Cn1nc2n(Cc3ccccc3)c(=O)c3ccccc3n2c1=O)Nc1ccc2c(c1)OCO2,2.83%
22,CC(C)Cn1c(=O)c2sccc2n2c(=O)n(CC(=O)NC(C)C)nc12,6.06%
23,Cc1nnc2c(S(=O)(=O)N(Cc3ccccc3F)c3ccc(C(C)C)cc3)cccn12,0.43%
24,Cc1ccccc1CSc1nnc2c(=O)n(-c3ccc(Br)cc3)ccn12,3.65%

# Test system: Candida albicans
# Settings: Concentration 32 ug.mL-1; ASSAY_TEST Inhibition of Fungal Growth; detection method Absorption (OD530)
row,Compound,Inhibition
1,Cc1cccc(NC(=O)CSc2nnc3c4cc(-c5ccc(F)cc5)nn4ccn23)c1C,1.75%
2,O=C(CSc1nnc2c(=O)n(-c3ccc(F)cc3)ccn12)c1ccccc1Cl,8.47%
3,CC(C)CCn1c(=O)c2ccccc2n2c(=O)n(CC#N)nc12,2.65%
4,Cc1ccc(NC(=O)Cn2nc3c(N4CCOCC4)nccn3c2=O)cc1F,3.27%
5,CC(=O)c1ccc(NC(=O)Cn2nc3c4cc(-c5ccc(Cl)cc5)nn4ccn3c2=O)cc1,29.09%
6,Cc1cccc(Oc2nccn3c(=O)n(CC(=O)N4CCN(c5ccc(F)cc5)CC4)nc23)c1C,-1.43%
7,O=c1n(Cc2ccccc2F)nc2ccc(S(=O)(=O)N3CCCCCC3)cn12,0.84%
8,O=C(Cn1nc2c(N3CCOCC3)nccn2c1=O)Nc1cc(C(F)(F)F)ccc1Cl,2.84%
9,CN(C)C(=O)CSc1nnc2c(=O)n(-c3ccc(F)cc3)ccn12,3.85%
10,CCCc1nnc2c(=O)n(CC(=O)Nc3ccc(C(C)=O)cc3)c3ccccc3n12,-1.78%
11,CCCn1c(=O)c2sccc2n2c(=O)n(CC(=O)c3cc(C)ccc3C)nc12,6.28%
12,Cc1cc(C)cc(N(Cc2c(F)cccc2Cl)S(=O)(=O)c2cccn3cnnc23)c1,3.71%
13,Cc1nnc2c(S(=O)(=O)N(Cc3ccc(F)cc3)c3ccc(Cl)cc3)cccn12,4.67%
14,CCc1cccc(NC(=O)CSc2nnc3c(=O)n(-c4ccccc4)ccn23)c1,8.67%
15,COc1ccccc1-n1ccn2c(SCc3ccccc3C)nnc2c1=O,3.95%
16,CCOc1ccc(-n2ccn3c(SCC(=O)c4cccc(OC)c4)nnc3c2=O)cc1,2.55%
17,CCc1ccc(NC(=O)Cn2nc3n(Cc4cccs4)c(=O)c4sccc4n3c2=O)cc1,35.62%
18,COc1cccc(CNC(=O)CSc2nnc3c(=O)n(-c4ccccc4)ccn23)c1OC,-1.2%
19,O=C(Cn1nc2c3cc(-c4ccc(F)cc4)nn3ccn2c1=O)Nc1ccc2c(c1)OCCO2,2.29%
20,Cc1ccc(NC(=O)Cn2c(=O)c3nnc(C)n3c3ccccc32)cc1F,2.03%

row,Compound,Inhibition
1,COc1cc(NC(=O)CSc2nnc3c(=O)n(-c4ccccc4)ccn23)cc(OC)c1,0.46%
2,COc1cccc(-n2ccn3c(SCc4cccc(F)c4)nnc3c2=O)c1,1.25%
3,CCC(Sc1nnc2c(=O)n(-c3ccccc3)ccn12)C(=O)Nc1cc(F)ccc1F (stereo not drawn),0.38%
4,O=C(CCc1nnc2c3cc(-c4ccc(Cl)cc4)nn3ccn12)N1CCN(c2ccccn2)CC1,-0.78%
5,COC(=O)c1ccc(NC(=O)CSc2nnc3c4cc(-c5ccc(OC)cc5)nn4ccn23)cc1,0.37%
6,CC(C)c1nnc2c(=O)n(CC(=O)Nc3cccc(Br)c3)c3ccccc3n12,6.25%
7,COc1cc(OC)c(NC(=O)Cn2nc3ccc(-c4ccc(C)c(C)c4)nn3c2=O)cc1Cl,1.07%
8,COc1cccc(-n2ccn3c(SCc4c(F)cccc4Cl)nnc3c2=O)c1,2.64%
9,Cc1ccc(-c2ccc3nn(Cc4cccc(F)c4)c(=O)n3n2)cc1C,2.65%
10,CC(=O)c1cccc(NC(=O)CSc2nc3ccccc3n3c(C)nnc23)c1,5.91%
11,Cc1cc(C)cc(NC(=O)Cn2nc3c4cc(-c5ccc(Cl)cc5)nn4ccn3c2=O)c1,6.87%
12,CCc1ccc(NC(=O)Cn2c(=O)c3nnc(C(C)C)n3c3ccccc32)cc1,26.99%
13,COc1ccccc1-n1ccn2c(SCC(=O)Nc3ccc(C)c(F)c3)nnc2c1=O,2.55%
14,Cc1ccc(NC(=O)Cn2nc3c(SCc4ccc(Cl)cc4)nccn3c2=O)cc1F,3.39%
15,O=C(Cn1nc2c(N3CCOCC3)nccn2c1=O)NCc1ccc(F)cc1,2.87%
16,O=C(Cn1nc2n(Cc3ccccc3)c(=O)c3ccccc3n2c1=O)Nc1ccc2c(c1)OCO2,0.36%
17,CC(C)Cn1c(=O)c2sccc2n2c(=O)n(CC(=O)NC(C)C)nc12,1.49%
18,Cc1nnc2c(S(=O)(=O)N(Cc3ccccc3F)c3ccc(C(C)C)cc3)cccn12,0.44%
19,Cc1ccccc1CSc1nnc2c(=O)n(-c3ccc(Br)cc3)ccn12,15.24%
